Data: the supplement of paper PMC9334596
“And” between values parts separate entries of the source, which are not always exact repeats. Equal values may be shown once. The full ranking holds about 5,300 compounds; the median of “PER2::LUC luminescence relative to vehicle control” is about 0.96, and the highest 2% start at about 1.3. The list comes from a sample in which the highest values are over-represented; it also holds similar structures and randomly drawn compounds.

Test system: mPer2Luc MEF
Test: PER2::LUC luminescence relative to vehicle control (fold of vehicle); higher = higher PER2::LUC reporter signal
Conditions: 10 µM
How it was run: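 Mouse embryonic fibroblasts carrying the mPer2Luc reporter were seeded at ~3000 cells per well in 384-well plates, 48 h before compounds from commercial libraries were added at 10 μM. Cells were grown in DMEM with 10% FBS at 37 °C and 5% CO2. Luminescence was read with the ONE-Glo luciferase assay system 24 h and 30 h after treatment, followed by an alamarBlue viability assay. The value is PER2::LUC luminescence as fold of vehicle control.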

Compound | PER2::LUC luminescence (time after treatment 24 h) | PER2::LUC luminescence (time after treatment 30 h)
O=c1c(O)c(-c2ccccc2)oc2cc(O)cc(O)c12 | 1.24 | 1.34
O=C(c1ccc(OCCCc2c[nH]cn2)cc1)C1CC1 | 1.09 and 1.51 | 1.33 and 1.29
O=c1c(O)c(-c2ccccc2)oc2ccccc12 | 1.08 | 1.05
CC1(C)O[C@@H]2C[C@H]3[C@@H]4CCC5=CC(=O)C=C[C@]5(C)[C@@]4(F)[C@@H](O)C[C@]3(C)[C@]2(C(=O)CO)O1 | 0.583 | 1.35
CC(Cc1ccccc1)Nc1ncnc2c1ncn2C1OC(CO)C(O)C1O (single isomer, unassigned; (-)) | 0.925 | 0.965
CN1c2ccccc2C(=O)N2CCc3c([nH]c4ccccc34)C21 (stereo in doubt) | 0.589 | 0.628
C[C@@H]1O[C@@H](OC[C@H]2O[C@@H](Oc3cc(O)c4c(c3)O[C@H](c3ccc(O)cc3)CC4=O)[C@H](O)[C@@H](O)[C@@H]2O)[C@H](O)[C@H](O)[C@H]1O | 0.957 | 0.972
Clc1cccc(COc2cncc(N3CCNCC3)n2)c1 | 0.246 | 0.301
N=C(N/N=C/c1ccc(Cl)cc1)N/N=C/c1ccc(Cl)cc1 | 0.996 | 0.988
NCCOCCOCCNC(=O)Cc1ccc(Nc2nc(NCc3ccc(F)cc3)nc(NCC3CCCCC3)n2)cc1 | 1.09 | 1.03
CCN1CCN(Cc2ccc(NC(=O)c3ccc(C)c(/C=C/c4cnc5[nH]ccc5c4OC)c3)cc2C(F)(F)F)CC1 | 0.349 | 0.394
CCC[C@@H]1C[C@@H](C(=O)N[C@@H]([C@H]2O[C@H](SC)[C@H](OP(=O)(O)O)[C@@H](O)[C@H]2O)[C@H](C)Cl)N(C)C1 | 1.07 | 1.01
COc1ccc(-c2coc3cc(O)ccc3c2=O)c(OC)c1 | 1.02 | 1.05
CCOc1ccc(-n2c(C(C)N(Cc3cccnc3)C(=O)Cc3ccc(OC(F)(F)F)cc3)nc3ncccc3c2=O)cc1 (stereo not given) | 0.97 | 0.944
O=C(Nc1cccc(NC(=O)c2cccc(O)c2O)c1)c1cccc(O)c1O | 0.916 | 1.34
CCN(CC)C(=O)C(c1ccccc1)N1CCN(c2ccc(NC(=O)c3ccccc3-c3cccnc3)cc2F)CC1 (stereo not given) | 0.968 | 1.09
C[C@@H]1O[C@@H](O[C@H]2[C@H](Oc3cc(O)c4c(=O)c(O)c(-c5ccc(O)cc5)oc4c3)O[C@H](CO)[C@@H](O)[C@@H]2O)[C@H](O)[C@H](O)[C@H]1O | 1.24 | 0.968
NS(=O)(=O)C#Cc1ccccc1 | 1.18 | 0.903
COc1ccc(-c2coc3c(O)c(O)c(OC)cc3c2=O)cc1 | 1.31 | 1.23
OCc1ccc(-c2ccc(-c3ccc(CO)s3)o2)s1 | 1.48 | 1.62

Compound | PER2::LUC luminescence (time after treatment 24 h) | PER2::LUC luminescence (time after treatment 30 h)
O=c1c(-c2ccc(O)cc2)coc2cc(O)ccc12 | 0.822 | 0.788
CC(=O)O[C@@H]1C[C@@]23C[C@@]24CC[C@H](O[C@@H]2OC[C@@H](O)[C@H](O)[C@H]2O)C(C)(C)[C@@H]4CC[C@H]3[C@]2(C)C[C@@H]3O[C@]4(C[C@@H](C)[C@@H]3[C@@]12C)O[C@H](O)[C@@]1(C)O[C@@H]41 | 0.888 | 0.982
COC(=O)N[C@H](C(=O)NNC[C@H](O)[C@H](Cc1ccccc1)NC(=O)[C@@H](NC(=O)OC)C(C)(C)C)C(C)(C)C | 0.974 | 0.963
CC(C)COC(=O)c1ccc(N)cc1 | 1.34 | 1.43
C[C@H](NC(=O)CNC(=O)[C@@H](NC(=O)[C@H](Cc1ccccc1)NC(=O)CNC(=O)CNC(=O)[C@@H](N)Cc1ccccc1)[C@@H](C)O)C(=O)N[C@@H](CCCN=C(N)N)C(=O)N[C@@H](CCCCN)C(=O)N[C@@H](CO)C(=O)N[C@@H](C)C(=O)N[C@@H](CCCN=C(N)N)C(=O)N[C@@H](CCCCN)C(N)=O | 1.02 | 0.922
COc1ccc2[nH]cc(CCNC(=O)C3CC3)c2c1 | 0.901 | 0.938
COc1c2c(cc3occ(-c4ccc5c(c4)OCO5)c(=O)c13)OC(C)(C)C=C2 | 0.833 | 0.876
Cc1nc(C#Cc2cccnc2)cs1 | 1.15 | 1.26
O=C(O)c1cc(-c2ccccc2)nc2ccccc12 | 0.91 | 1.12
COc1ccc(CCC(=O)Nc2nc3ccc(Cl)cc3s2)cc1OC | 0.875 and 0.954 | 1.04 and 0.951
CC(C)(Cc1nc(-c2ccc(O)cn2)no1)C(=O)NC1=C(C(=O)O)CCCC1 | 1.02 | 1.08
O=C(O)c1ccc2cc(-c3ccc(O)c(C45CC6CC(CC(C6)C4)C5)c3)ccc2c1 | 1.59 | 1.63
CC(C)Oc1ccc2c(=O)c(-c3ccccc3)coc2c1 | 1.9 | 1.92
N[C@@H](CCS(=O)O)C(=O)O | 0.964 | 0.944
C[C@H](CCC(=O)NCCC[N+](C)(C)CCCS(=O)(=O)[O-])[C@H]1CC[C@H]2[C@@H]3[C@H](O)C[C@@H]4C[C@H](O)CC[C@]4(C)[C@H]3C[C@H](O)[C@]12C | 1.06 | 0.883
C=C1C[C@@]23CC[C@H]4[C@@](C)(CCC[C@@]4(C)C(=O)O)[C@@H]2CC[C@]1(O)C3 | 0.886 | 1.12
COc1cc(/C=C/C(=O)c2ccc(O)cc2O)ccc1O | 1.02 | 1.04
COc1cc(O)c(C(=O)/C=C/c2ccccc2)c(OC)c1 | 0.907 | 0.937
Cc1ccc2c(Nc3ccc(Cl)cc3)nccc2c1Nc1ncccc1-c1ncnc2nc[nH]c12 | 0.42 | 0.349
CCOC(=O)c1cn(-c2c(F)c(F)c(C#N)c(F)c2F)c2c(F)c(F)c(F)cc2c1=O | 1.08 | 1.19

Compound | PER2::LUC luminescence (time after treatment 24 h) | PER2::LUC luminescence (time after treatment 30 h)
N[C@@]1(C(=O)O)CN[C@@H](C(=O)O)C1 | 0.997 | 0.949
c1ccc2c(Cc3c[nH]c4ccccc34)c[nH]c2c1 | 0.956 and 0.816 | 1.02 and 0.84
COc1cc2c(cc1OC)[C@H]1[C@@H](C)c3ccc(OC)c(OC)c3CN1CC2 | 0.954 | 0.973
O=C(Nc1ccc(S(=O)(=O)Nc2ccccc2Cl)c(Cl)c1)c1ccccn1 | 0.992 | 1.06
O=C(O)CCC(=O)Nc1ccc(S(=O)(=O)Nc2nccs2)cc1 | 0.666 | 0.939
CC(C)c1c2cc(-c3ccnc(NC4CCC(NC5CCOCC5)CC4)n3)ccc2nn1C (stereo not given) | 0.008 | 0.002
CC(C)CCC[C@@H](C)[C@H]1CC[C@H]2[C@@H]3C=CC4=CC(=O)CC[C@]4(C)[C@H]3CC[C@]12C | 0.981 | 0.927
O=C1C[C@@H](c2ccc(O)cc2)Oc2cc(O)cc(O)c21 | 1.46 | 1.25
Cc1cnc(-c2cnc(NCCNc3ccc(C#N)cn3)nc2-c2ccc(Cl)cc2Cl)[nH]1 | 1.56 | 1.06
COc1ccc(-c2cc(=O)c3ccc(O)cc3o2)cc1 | 1.19 | 1.23
COc1c(O)cc(O)c2c(=O)cc(-c3ccccc3)oc12 | 1.03 | 1.02
O=c1cc(-c2ccccc2)oc2ccc(O)cc12 | 1.47 | 1.89
Cc1cc(=O)oc2cc(O)ccc12 | 1.01 and 1.08 and 0.784 | 0.94 and 0.807 and 0.997
CC(Cc1ccccc1)(NC(=O)CN)c1ccccc1 (racemic) | 0.964 | 1.04
C[C@@H]1O[C@@H](O[C@@H]2[C@@H](O)[C@H](O)[C@@H](CO)O[C@H]2c2c(O)cc(O)c3c(=O)cc(-c4ccc(O)cc4)oc23)[C@H](O)[C@H](O)[C@H]1O | 1.04 | 0.979
CC1=C(/C=C/C(C)=C/C=C/C(C)=C/C=C/C=C(C)/C=C/C=C(C)/C=C/C2=C(C)C(=O)CCC2(C)C)C(C)(C)CCC1=O | 0.908 | 0.963
C[C@@H]1O[C@@H](OC[C@H]2O[C@@H](OCCc3ccc(O)c(O)c3)[C@H](O)[C@@H](O[C@@H]3O[C@@H](C)[C@H](O)[C@@H](O)[C@H]3O)[C@@H]2OC(=O)/C=C/c2ccc(O)c(O)c2)[C@H](O)[C@H](O)[C@H]1O | 1.09 | 0.982
C=CCn1c(=O)c2c(nc(-c3ccccc3)n2C)n(C)c1=O | 0.98 | 0.951
O=C(/C=C/c1ccc(O)cc1)c1ccc(O)cc1O | 1.24 | 1.41
CC1(C)C2CCC1(C)C(O)C2 (stereo not given) | 1.1 | 0.997
